Source: PubChem BioAssay (NCI)
About 79,000 compounds went through this panel and 15% of them were active in at least one assay; those are over-represented in the sample as a whole. Activity calls are given as the source filed them. Cut-off read from the data, not from the text of the source: active = growth inhibition above about 70%; inactive = the rest.

Test: NCI Yeast Anticancer Drug Screen. Data for the wt2 strain (AID 169);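 note: 0% = growth of vehicle-treated yeast cultures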
Conditions: S. cerevisiae wt2 strain growth inhibition, stronger effect = higher value
Procedure: Growth inhibition of yeast strains with defined genetic alterations is measured as a screen for potential anti-cancer activity. Selected strains with alterations in DNA damage repair or cell cycle control were exposed to compounds and growth inhibition was measured relative to vehicle treated controls. The strain used in this assay is wt2

Measured: growth inhibition

C[CH2][Sn]([CH2]C)([O]C(=O)C(OC(C)=O)c1ccccc1)[O]C(=O)C(OC(C)=O)c1ccccc1 (stereo not given)
inactive: at 1.2 µM -1% | at 3.7 µM -2% | at 11.0 µM 1% | at 33.0 µM 57%
active: at 100.0 µM 93%

C[Si](C)(C)CNC(=O)OCc1ccccc1
inactive: at 1.2 µM -1% | at 3.7 µM -1% | at 11.0 µM -1% | at 33.0 µM 0% | at 100.0 µM 3%

S=c1[nH]nc(Nc2ccc(Cl)cc2)s1
inactive: at 1.2 µM 1% | at 3.7 µM 9% | at 11.0 µM 8%
active: at 33.0 µM 82% | at 100.0 µM 98%

CC1C(NNc2ccccc2)Oc2cc3c(cc2C1c1ccccc1O)OCO3 (stereo not given)
active: at 3.7 µM 98% | at 11.0 µM 99% | at 33.0 µM 96% | at 100.0 µM 94%
inactive: at 1.2 µM 51%

CCCCCCCCNC(=O)C1=C(C)NC(C)=C(C(=O)NCCCCCCCC)C1
inactive: at 1.2 µM 1% | at 3.7 µM 1% | at 11.0 µM 0% | at 33.0 µM 1% | at 100.0 µM 2%

Cc1ccc2ccc(O)cc2c1
inactive: at 1.2 µM -18% | at 3.7 µM -19% | at 11.0 µM -21% | at 33.0 µM -20% | at 100.0 µM 56%

S=C(S)NN1CCOCC1
inactive: at 1.2 µM 64% | at 3.7 µM 31% | at 11.0 µM 26% | at 33.0 µM 34% | at 100.0 µM 31%

O=C1C=CC(=O)N1c1ccc2c(c1)Cc1cc(NC(=O)C(F)(F)F)ccc1-2
inactive: at 1.2 µM 7% | at 3.7 µM 21% | at 11.0 µM 37% | at 33.0 µM 55% | at 100.0 µM 67%
